From a collection of fitness landscapes (doi:10.1126/science.1257360) come the findings set out here.

The labels stand for the following.
B1: PhoQ; a variant is named by its letters at X, in order, P23837 (parent)
chain: MKKLLRLFFPLSLRVRFLLATAAVVLVLSLAYGMVALIGYSVSFDKTTFRLLRGESNLFYTLAKWENNKLHVELPENIDKQSPTMTLIYDENGQLLWAQRDVPWLMKMIQPDWLKSNGFHEIEADVNDTSLLLSGDHSIQQQLQEVREDDDDAEMTHSVAVNVYPATSRMPKLTIVVVDTIPVELKSSYMVWSWFIYVLSANLLLVIPLLWVAAWWSLRPIEALAKEVRELEEHNRELLNPATTRELTSLVRNLNRLLKSERERYDKYRTTLTDLTHSLKTPLXXLQXXLRSLRSEKMSVSDAEPVMLEQISRISQQIGYYLHRASMRGGTLLSRELHPVAPLLDNLTSALNKVYQRKGVNISLDISPEISFVGEQNDFVEVMGNVLDNACKYCLEFVEISARQTDEHLYIVVEDDGPGIPLSKREVIFDRGQRVDTLRPGQGVGLAVAREITEQYEGKIVAGESMLGGARMEVIFGRQHSAPKDE

Whole data set: some 140,000 sequences, median “enrichment ratio after two sorts for PhoP signalling” near 0, cut for the highest 2% near 11. The list comes from a sample in which the highest values are over-represented; it also holds similar and randomly drawn sequences.

This experiment covers variants of B1. Briefly: enrichment ratio after two sorts for PhoP signalling (ratio (wild type AVST 3.29)); higher = more functional. As to conditions: with PhoP (E. coli).
As for TMAH, the enrichment ratio worked out at 1.31.
Next, NNEC: ≤ 0.25.
Turning to VWTE, the enrichment ratio was ≤ 0.25.
RHES: the enrichment ratio is ≤ 0.25.
In the case of IKSM, the enrichment ratio was ≤ 0.25.
In the case of WYNQ, the enrichment ratio was ≤ 0.25.
Regarding MFWL, the enrichment ratio was ≤ 0.25.
Take TAGE: the enrichment ratio was ≤ 0.25.
Under TATI stands 5.19.
For the variant LQEM, the enrichment ratio was ≤ 0.25.
As to KAAM, the enrichment ratio was ≤ 0.25.
As for TANE, the enrichment ratio was determined as 18.3.
Regarding TATM, the enrichment ratio amounted to 27.
Consider TAAM, for which the enrichment ratio amounted to 13.6.
Under YATM stands ≤ 0.25; under TAEM, 25.7; under TARM, ≤ 0.25.
Turning to IAEM, the enrichment ratio is ≤ 0.25.
In the case of KANE, the enrichment ratio is ≤ 0.25.
Next, LGLR: ≤ 0.25; IPIH: ≤ 0.25; IDYN: ≤ 0.25.
Next, LPTD: ≤ 0.25; HEFY: ≤ 0.25.
As for DTSM, the enrichment ratio is ≤ 0.25.
On to TAPM, for which the enrichment ratio was ≤ 0.25.
Consider KANM, for which the enrichment ratio was ≤ 0.25.
Regarding NAGL, the enrichment ratio is ≤ 0.25.
Take TANK: the enrichment ratio was ≤ 0.25.
Turning to KAGL, the enrichment ratio was ≤ 0.25.
As to TANL, the enrichment ratio was 10.
With TAWM, the enrichment ratio was determined as 9.41.
For TANM, the enrichment ratio was 19.5.
For the variant YANM, the enrichment ratio stood at 0.317.
For the variant TACK, the enrichment ratio is 11.6.
In the case of TANS, the enrichment ratio stood at 11.9.
For the variant TAGL, the enrichment ratio was determined as 12.4.
As to ERPF, the enrichment ratio is ≤ 0.25.
With TCLM, the enrichment ratio was 1.01.
On to EGYT, for which the enrichment ratio is ≤ 0.25.
Take LDPK: the enrichment ratio was ≤ 0.25.
Next, DMWR: ≤ 0.25.
In the case of EPFH, the enrichment ratio is ≤ 0.25.
Take QHGK: the enrichment ratio was ≤ 0.25.
DCLA: the enrichment ratio is ≤ 0.25.
Next, YSEC: ≤ 0.25; TACM: 12.4.
As for KAWE, the enrichment ratio was ≤ 0.25.
For TAGD, the enrichment ratio was 9.3.
Next, NAWE: ≤ 0.25; TANA: 15.9.
Consider NWCM, for which the enrichment ratio is ≤ 0.25.
Take YANA: the enrichment ratio was ≤ 0.25.
In the case of TAWE, the enrichment ratio turned out to be 24.5.
Consider KANA, for which the enrichment ratio is ≤ 0.25.
Next, TAVM: 2.01; TAGM: 13.2.
As for KACM, the enrichment ratio is ≤ 0.25.
For QGRI, the enrichment ratio was ≤ 0.25.
SQSD: the enrichment ratio was ≤ 0.25.
Under AVQG stands ≤ 0.25; under ICYL, ≤ 0.25; under MLLM, 7.62.
Consider DQQR, for which the enrichment ratio was ≤ 0.25.
With KFML, the enrichment ratio was ≤ 0.25.
Next, GDAW: ≤ 0.25; HFFI: ≤ 0.25; RKHF: ≤ 0.25.
WQPT: the enrichment ratio was ≤ 0.25.
With YTSQ, the enrichment ratio was ≤ 0.25.
Regarding ALSK, the enrichment ratio amounted to 2.03.
Consider TTSQ, for which the enrichment ratio is 16.8.
For ADSQ, the enrichment ratio was ≤ 0.25.
Take AHSQ: the enrichment ratio is ≤ 0.25.
Take RISQ: the enrichment ratio was ≤ 0.25.
In the case of AKSQ, the enrichment ratio worked out at 20.1.
Regarding KQSQ, the enrichment ratio was ≤ 0.25.
On to ALSQ, for which the enrichment ratio worked out at 16.2.
Consider VLSQ, for which the enrichment ratio is ≤ 0.25.
Consider CISQ, for which the enrichment ratio came out at 55.8.
Turning to NISQ, the enrichment ratio was ≤ 0.25.
For the variant TLEP, the enrichment ratio was ≤ 0.25.
Take DVCT: the enrichment ratio was ≤ 0.25.
For the variant TMFF, the enrichment ratio is ≤ 0.25.
Turning to AISQ, the enrichment ratio amounted to 15.6.
As for ATSQ, the enrichment ratio stood at 11.6.
Turning to VHSQ, the enrichment ratio is ≤ 0.25.
Next, GTSQ: 5.69; WISQ: ≤ 0.25.
Under ATSK stands 4.37; under GRRA, ≤ 0.25; under KANK, ≤ 0.25.
Next, LHPY: ≤ 0.25; YEKR: ≤ 0.25; IVLL: 1.17.
As to SGSV, the enrichment ratio worked out at 12.1.
Regarding KSTA, the enrichment ratio is ≤ 0.25.
Under SRSV stands ≤ 0.25.
For TVTA, the enrichment ratio was determined as 19.9.
Next, SGWR: ≤ 0.25; SQSV: 11.9; TSSV: 20.
Next, SGDW: ≤ 0.25.
Regarding SPTA, the enrichment ratio was ≤ 0.25.
On to KSSV, for which the enrichment ratio is ≤ 0.25.
With NSSV, the enrichment ratio was ≤ 0.25.
As to SDSV, the enrichment ratio is 5.55.
Under VCWY stands ≤ 0.25; under PCPR, ≤ 0.25; under KLGA, ≤ 0.25.
As to AKGF, the enrichment ratio was ≤ 0.25.
For EKFN, the enrichment ratio was ≤ 0.25.
Consider AGVG, for which the enrichment ratio turned out to be 1.3.
In the case of IANT, the enrichment ratio was ≤ 0.25.
Consider DDSV, for which the enrichment ratio is ≤ 0.25.
On to SISV, for which the enrichment ratio was 11.6.
On to KYSV, for which the enrichment ratio was ≤ 0.25.
With SCSV, the enrichment ratio was 9.38.
Take LASV: the enrichment ratio is ≤ 0.25.
On to LLSV, for which the enrichment ratio is ≤ 0.25.
Turning to VLSV, the enrichment ratio is ≤ 0.25.
For the variant SLSV, the enrichment ratio was 7.73.
For TLSV, the enrichment ratio came out at 16.7.
Consider TQSV, for which the enrichment ratio came out at 20.7.
Regarding SESV, the enrichment ratio came out at 16.9.
On to NVSV, for which the enrichment ratio is ≤ 0.25.
As to EDTD, the enrichment ratio was ≤ 0.25.
RDHH: the enrichment ratio is ≤ 0.25.
Next, GWHV: ≤ 0.25.
As for YFPW, the enrichment ratio is ≤ 0.25.
Next, LVPS: ≤ 0.25; NTCA: ≤ 0.25; HTEF: ≤ 0.25.
As to LAEC, the enrichment ratio is ≤ 0.25.
With IDHP, the enrichment ratio was ≤ 0.25.
Take NASV: the enrichment ratio was ≤ 0.25.
In the case of TMSV, the enrichment ratio was determined as 16.5.
Take TASV: the enrichment ratio is 17.9.
On to KMSV, for which the enrichment ratio was ≤ 0.25.
As to WPTS, the enrichment ratio is ≤ 0.25.
Take SPSV: the enrichment ratio is ≤ 0.25.
On to HCSV, for which the enrichment ratio was ≤ 0.25.
Take DMSV: the enrichment ratio is ≤ 0.25.
Consider WPTD, for which the enrichment ratio was ≤ 0.25.
Take WPTA: the enrichment ratio was 14.3.
As to KASV, the enrichment ratio is ≤ 0.25.
With TVSV, the enrichment ratio turned out to be 14.9.
Consider VEEC, for which the enrichment ratio was ≤ 0.25.
As to ITEG, the enrichment ratio came out at 0.328.
Regarding RMAH, the enrichment ratio is ≤ 0.25.
Next, NGEP: ≤ 0.25; ATVR: 4.36.
Next, QILH: ≤ 0.25.
